Tests used:
[1] = molecular target: Mitogen-activated protein kinase 3 (Homo sapiens) (UniProt P27361); conditions: at 1 µM;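 also: values are mean percent inhibition of MAPK3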
[2] = molecular target: SRSF protein kinase 3 (Homo sapiens) (UniProt Q9UPE1); conditions: at 0.1 µM
[3] = molecular target: Mitogen-activated protein kinase 14 (Homo sapiens) (UniProt Q16539); conditions: at 0.1 µM
[4] = molecular target: Mitogen-activated protein kinase 14 (Homo sapiens) (UniProt Q16539); conditions: at 1 µM
[5] = molecular target: Mitogen-activated protein kinase 11 (Homo sapiens) (UniProt Q15759); conditions: at 0.1 µM
[6] = molecular target: Mitogen-activated protein kinase 11 (Homo sapiens) (UniProt Q15759); conditions: at 1 µM
[7] = molecular target: T1, Mitogen-activated protein kinase 13 (Homo sapiens) (UniProt O15264); conditions: at 0.1 µM
T1 sequence (whole entry): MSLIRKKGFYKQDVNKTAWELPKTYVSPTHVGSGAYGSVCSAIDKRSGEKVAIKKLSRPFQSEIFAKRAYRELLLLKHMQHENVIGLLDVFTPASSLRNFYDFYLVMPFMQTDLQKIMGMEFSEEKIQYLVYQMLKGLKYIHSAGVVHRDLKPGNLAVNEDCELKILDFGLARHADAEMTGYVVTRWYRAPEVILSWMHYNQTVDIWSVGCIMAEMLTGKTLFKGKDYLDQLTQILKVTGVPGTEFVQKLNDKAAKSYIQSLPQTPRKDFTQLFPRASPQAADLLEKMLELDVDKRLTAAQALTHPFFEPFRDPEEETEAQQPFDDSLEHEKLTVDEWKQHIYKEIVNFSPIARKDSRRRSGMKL

[8] = molecular target: T1, Mitogen-activated protein kinase 13 (Homo sapiens); conditions: at 1 µM
[9] = molecular target: T2, Mitogen-activated protein kinase 12 (Homo sapiens) (UniProt P53778); conditions: at 0.1 µM
T2 sequence (whole entry): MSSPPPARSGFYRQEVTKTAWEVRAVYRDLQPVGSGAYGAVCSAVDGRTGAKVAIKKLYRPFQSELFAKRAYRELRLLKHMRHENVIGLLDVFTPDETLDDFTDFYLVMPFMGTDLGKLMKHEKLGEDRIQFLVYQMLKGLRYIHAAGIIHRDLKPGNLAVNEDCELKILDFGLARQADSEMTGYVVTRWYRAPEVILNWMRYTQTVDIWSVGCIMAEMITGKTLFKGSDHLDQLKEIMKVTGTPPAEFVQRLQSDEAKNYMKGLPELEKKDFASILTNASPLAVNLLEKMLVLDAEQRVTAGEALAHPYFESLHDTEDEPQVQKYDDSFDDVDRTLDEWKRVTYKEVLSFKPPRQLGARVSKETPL

[10] = molecular target: T2, Mitogen-activated protein kinase 12 (Homo sapiens); conditions: at 1 µM
[11] = molecular target: SRSF protein kinase 1 (Homo sapiens) (UniProt Q96SB4); conditions: at 0.1 µM
[12] = molecular target: SRSF protein kinase 1 (Homo sapiens) (UniProt Q96SB4); conditions: at 1 µM
[13] = molecular target: Phosphatidylinositol 4,5-bisphosphate 3-kinase catalytic subunit alpha isoform (Homo sapiens) (UniProt P42336); conditions: at 0.1 µM
[14] = molecular target: Phosphatidylinositol 4,5-bisphosphate 3-kinase catalytic subunit alpha isoform (Homo sapiens) (UniProt P42336); conditions: at 1 µM
[15] = molecular target: T3, Phosphatidylinositol 4,5-bisphosphate 3-kinase catalytic subunit delta isoform (Homo sapiens) (UniProt O00329); conditions: at 0.1 µM
T3 sequence (whole entry): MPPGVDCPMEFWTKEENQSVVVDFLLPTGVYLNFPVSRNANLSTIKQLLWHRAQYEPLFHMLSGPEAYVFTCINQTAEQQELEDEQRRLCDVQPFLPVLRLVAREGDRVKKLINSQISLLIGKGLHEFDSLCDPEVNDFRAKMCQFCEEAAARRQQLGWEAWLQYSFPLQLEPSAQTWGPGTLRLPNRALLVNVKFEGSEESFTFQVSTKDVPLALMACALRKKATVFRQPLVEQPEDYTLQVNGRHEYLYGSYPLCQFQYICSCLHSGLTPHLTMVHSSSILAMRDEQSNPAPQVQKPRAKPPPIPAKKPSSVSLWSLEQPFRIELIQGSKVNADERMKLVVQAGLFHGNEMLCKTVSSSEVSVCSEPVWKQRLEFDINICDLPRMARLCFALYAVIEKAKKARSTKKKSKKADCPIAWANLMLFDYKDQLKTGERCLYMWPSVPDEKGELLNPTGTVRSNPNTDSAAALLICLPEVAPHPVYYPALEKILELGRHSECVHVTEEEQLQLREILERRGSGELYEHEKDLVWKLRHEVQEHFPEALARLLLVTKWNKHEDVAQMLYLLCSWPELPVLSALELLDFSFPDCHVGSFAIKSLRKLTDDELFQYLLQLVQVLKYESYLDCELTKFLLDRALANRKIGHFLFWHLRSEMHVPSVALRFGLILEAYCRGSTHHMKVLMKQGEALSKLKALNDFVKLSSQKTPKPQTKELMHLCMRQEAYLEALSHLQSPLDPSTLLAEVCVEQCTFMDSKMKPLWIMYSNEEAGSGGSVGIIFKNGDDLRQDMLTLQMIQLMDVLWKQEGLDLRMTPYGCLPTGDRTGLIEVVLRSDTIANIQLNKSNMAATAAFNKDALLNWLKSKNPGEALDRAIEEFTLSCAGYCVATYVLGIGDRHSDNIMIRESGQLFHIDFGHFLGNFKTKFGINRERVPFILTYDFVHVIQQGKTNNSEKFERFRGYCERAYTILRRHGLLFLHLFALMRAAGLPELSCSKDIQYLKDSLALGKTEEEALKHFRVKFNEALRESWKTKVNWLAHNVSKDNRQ

[16] = molecular target: T3, Phosphatidylinositol 4,5-bisphosphate 3-kinase catalytic subunit delta isoform (Homo sapiens); conditions: at 1 µM
[17] = molecular target: Phosphatidylinositol 4-kinase beta (Homo sapiens) (UniProt Q9UBF8); conditions: at 0.1 µM
[18] = molecular target: Phosphatidylinositol 4-kinase beta (Homo sapiens) (UniProt Q9UBF8); conditions: at 1 µM
[19] = molecular target: Sphingosine kinase 1 (Homo sapiens) (UniProt Q9NYA1); conditions: at 0.1 µM;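 also: mean percent inhibition of SPHK1 activity, measured within the GSK PKIS screening panel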
[20] = molecular target: SRSF protein kinase 3 (Homo sapiens) (UniProt Q9UPE1); conditions: at 1 µM

Phosphatidylinositol 4,5-bisphosphate 3-kinase catalytic subunit alpha isoform (Homo sapiens), sequence (P42336 whole entry, canonical isoform): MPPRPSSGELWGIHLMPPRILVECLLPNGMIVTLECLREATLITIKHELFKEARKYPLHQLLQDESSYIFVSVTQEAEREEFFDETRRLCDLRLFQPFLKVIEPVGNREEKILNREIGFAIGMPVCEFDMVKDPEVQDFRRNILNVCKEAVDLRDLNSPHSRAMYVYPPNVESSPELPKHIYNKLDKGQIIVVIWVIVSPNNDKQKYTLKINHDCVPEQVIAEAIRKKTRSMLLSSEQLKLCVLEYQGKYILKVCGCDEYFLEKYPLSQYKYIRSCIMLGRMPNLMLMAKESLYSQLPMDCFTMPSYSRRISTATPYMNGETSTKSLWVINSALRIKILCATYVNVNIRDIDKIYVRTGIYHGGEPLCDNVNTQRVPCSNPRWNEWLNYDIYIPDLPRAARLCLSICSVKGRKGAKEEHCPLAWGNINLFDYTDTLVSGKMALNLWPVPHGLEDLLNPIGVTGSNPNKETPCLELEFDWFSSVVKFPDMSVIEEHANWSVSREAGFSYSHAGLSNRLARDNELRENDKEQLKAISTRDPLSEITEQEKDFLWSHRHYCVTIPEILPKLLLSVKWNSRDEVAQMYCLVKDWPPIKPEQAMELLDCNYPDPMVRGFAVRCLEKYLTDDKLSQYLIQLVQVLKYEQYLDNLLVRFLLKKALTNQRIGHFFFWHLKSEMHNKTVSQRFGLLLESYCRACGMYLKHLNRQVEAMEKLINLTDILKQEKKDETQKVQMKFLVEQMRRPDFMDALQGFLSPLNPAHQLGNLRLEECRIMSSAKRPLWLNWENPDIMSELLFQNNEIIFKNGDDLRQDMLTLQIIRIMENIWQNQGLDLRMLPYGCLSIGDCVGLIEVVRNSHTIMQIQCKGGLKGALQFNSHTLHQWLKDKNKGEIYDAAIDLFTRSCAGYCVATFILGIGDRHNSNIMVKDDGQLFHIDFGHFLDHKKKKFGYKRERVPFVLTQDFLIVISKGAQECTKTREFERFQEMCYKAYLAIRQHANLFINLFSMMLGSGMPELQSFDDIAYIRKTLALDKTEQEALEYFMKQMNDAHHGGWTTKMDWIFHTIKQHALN
SRSF protein kinase 1 (Homo sapiens), sequence (Q96SB4 whole entry, canonical isoform): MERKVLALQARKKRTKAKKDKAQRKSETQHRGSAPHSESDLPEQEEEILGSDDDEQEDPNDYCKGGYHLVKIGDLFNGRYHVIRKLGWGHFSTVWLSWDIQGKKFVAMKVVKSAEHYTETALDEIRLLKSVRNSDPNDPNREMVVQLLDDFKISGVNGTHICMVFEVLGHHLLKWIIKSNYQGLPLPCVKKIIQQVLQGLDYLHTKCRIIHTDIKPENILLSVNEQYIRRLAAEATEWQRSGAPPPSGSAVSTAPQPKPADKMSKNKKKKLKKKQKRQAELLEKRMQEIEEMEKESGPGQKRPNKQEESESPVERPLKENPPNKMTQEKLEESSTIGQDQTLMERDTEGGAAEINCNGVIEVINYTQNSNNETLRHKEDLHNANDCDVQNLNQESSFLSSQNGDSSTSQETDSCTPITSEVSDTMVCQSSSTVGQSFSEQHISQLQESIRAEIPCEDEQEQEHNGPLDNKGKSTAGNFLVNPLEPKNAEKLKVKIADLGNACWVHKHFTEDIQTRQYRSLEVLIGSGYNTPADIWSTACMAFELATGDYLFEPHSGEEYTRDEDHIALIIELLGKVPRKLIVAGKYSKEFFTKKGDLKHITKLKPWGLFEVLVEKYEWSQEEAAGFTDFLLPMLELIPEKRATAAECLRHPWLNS
Mitogen-activated protein kinase 3 (Homo sapiens), sequence (P27361 whole entry): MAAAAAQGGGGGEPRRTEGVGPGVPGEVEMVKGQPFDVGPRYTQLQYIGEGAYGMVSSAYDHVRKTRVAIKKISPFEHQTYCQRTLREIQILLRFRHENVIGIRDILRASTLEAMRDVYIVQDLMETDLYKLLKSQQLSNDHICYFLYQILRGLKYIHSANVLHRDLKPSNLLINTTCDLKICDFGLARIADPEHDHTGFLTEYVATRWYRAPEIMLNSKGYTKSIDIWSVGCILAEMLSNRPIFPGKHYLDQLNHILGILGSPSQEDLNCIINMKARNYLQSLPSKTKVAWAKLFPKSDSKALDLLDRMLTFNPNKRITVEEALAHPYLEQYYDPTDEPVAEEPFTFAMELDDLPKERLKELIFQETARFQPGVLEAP
Mitogen-activated protein kinase 11 (Homo sapiens), sequence (Q15759 whole entry): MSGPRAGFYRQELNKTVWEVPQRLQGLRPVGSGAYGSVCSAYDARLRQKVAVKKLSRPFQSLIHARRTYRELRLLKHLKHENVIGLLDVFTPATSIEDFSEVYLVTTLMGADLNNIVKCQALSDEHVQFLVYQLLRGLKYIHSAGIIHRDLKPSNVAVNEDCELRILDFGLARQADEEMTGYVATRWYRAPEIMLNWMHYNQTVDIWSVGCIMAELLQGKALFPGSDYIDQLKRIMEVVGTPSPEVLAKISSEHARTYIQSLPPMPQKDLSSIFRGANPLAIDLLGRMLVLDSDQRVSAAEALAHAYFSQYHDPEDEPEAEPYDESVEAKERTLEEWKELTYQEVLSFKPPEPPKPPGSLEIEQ
Mitogen-activated protein kinase 14 (Homo sapiens), sequence (Q16539 whole entry): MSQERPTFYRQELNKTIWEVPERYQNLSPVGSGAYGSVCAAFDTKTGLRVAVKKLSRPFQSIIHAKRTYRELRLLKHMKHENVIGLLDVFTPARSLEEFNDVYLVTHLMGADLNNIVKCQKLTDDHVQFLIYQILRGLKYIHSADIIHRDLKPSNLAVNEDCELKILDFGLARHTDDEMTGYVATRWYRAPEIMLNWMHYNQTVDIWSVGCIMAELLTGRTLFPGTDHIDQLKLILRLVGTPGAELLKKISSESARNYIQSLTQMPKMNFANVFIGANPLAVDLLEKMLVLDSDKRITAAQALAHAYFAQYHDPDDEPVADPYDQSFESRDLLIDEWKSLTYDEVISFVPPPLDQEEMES
Sphingosine kinase 1 (Homo sapiens), sequence (Q9NYA1 whole entry): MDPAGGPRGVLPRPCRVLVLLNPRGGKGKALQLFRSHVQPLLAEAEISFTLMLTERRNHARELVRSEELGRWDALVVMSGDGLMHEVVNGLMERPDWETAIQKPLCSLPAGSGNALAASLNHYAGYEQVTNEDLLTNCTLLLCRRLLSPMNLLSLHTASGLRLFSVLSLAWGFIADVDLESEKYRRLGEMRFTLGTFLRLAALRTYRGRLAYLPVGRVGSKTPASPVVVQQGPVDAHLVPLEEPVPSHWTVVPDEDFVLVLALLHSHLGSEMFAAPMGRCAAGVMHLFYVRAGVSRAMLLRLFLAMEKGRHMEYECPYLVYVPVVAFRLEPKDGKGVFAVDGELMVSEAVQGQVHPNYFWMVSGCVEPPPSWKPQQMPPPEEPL
SRSF protein kinase 3 (Homo sapiens), sequence (Q9UPE1 whole entry): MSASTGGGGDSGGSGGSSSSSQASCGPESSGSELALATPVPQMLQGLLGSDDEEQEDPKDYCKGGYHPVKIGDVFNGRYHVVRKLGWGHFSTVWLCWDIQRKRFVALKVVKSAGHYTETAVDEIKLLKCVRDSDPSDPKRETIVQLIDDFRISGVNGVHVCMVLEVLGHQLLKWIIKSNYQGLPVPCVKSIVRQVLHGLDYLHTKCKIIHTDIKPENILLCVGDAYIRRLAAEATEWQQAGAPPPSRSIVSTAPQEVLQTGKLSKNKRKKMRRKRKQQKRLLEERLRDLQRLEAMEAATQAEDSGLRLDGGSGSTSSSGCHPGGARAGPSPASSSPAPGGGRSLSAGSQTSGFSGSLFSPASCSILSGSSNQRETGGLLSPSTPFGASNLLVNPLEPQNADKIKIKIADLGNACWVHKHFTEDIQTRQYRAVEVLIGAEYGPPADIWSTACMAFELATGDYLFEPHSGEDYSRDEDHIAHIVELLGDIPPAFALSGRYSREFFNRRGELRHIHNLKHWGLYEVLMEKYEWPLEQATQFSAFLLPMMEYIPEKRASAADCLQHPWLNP
Phosphatidylinositol 4-kinase beta (Homo sapiens), sequence (Q9UBF8 2-816 limits assumed): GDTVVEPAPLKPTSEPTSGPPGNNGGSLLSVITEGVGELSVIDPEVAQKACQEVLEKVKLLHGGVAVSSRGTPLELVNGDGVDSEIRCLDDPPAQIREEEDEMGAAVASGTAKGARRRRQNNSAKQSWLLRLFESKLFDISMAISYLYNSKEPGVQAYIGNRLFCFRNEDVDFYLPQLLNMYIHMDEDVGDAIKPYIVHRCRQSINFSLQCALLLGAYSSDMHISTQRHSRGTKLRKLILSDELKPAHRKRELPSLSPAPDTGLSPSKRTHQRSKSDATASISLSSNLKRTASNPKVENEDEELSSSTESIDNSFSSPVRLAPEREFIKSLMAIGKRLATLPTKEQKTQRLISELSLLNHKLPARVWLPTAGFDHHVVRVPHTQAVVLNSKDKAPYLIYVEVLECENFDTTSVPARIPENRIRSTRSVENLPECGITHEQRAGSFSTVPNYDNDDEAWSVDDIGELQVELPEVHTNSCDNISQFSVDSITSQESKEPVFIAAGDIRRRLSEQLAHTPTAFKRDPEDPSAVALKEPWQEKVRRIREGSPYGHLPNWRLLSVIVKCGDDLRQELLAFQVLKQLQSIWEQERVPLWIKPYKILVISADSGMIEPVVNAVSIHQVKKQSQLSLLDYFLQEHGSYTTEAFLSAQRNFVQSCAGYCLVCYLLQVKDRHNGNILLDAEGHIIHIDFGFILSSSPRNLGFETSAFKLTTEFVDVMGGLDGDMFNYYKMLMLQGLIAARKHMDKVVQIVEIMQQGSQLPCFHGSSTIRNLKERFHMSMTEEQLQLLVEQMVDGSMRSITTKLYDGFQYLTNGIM

SMILES	inhibition [1] [%]	inhibition [2] [%]	inhibition [3] [%]	inhibition [4] [%]	inhibition [5] [%]	inhibition [6] [%]	inhibition [7] [%]	inhibition [8] [%]	inhibition [9] [%]	inhibition [10] [%]	inhibition [11] [%]	inhibition [12] [%]	inhibition [13] [%]	inhibition [14] [%]	inhibition [15] [%]	inhibition [16] [%]	inhibition [17] [%]	inhibition [18] [%]	inhibition [19] [%]	inhibition [20] [%]
COc1cc2ncn(-c3cc(OCc4cccs4)c(C(N)=O)s3)c2cc1OC	4.45	0.87	16.9	12.3	3.88	5.4	0.78	1.21	2	1.93	1.92	7.84	2.89	8.89	2.03	12.9	4.6	-3.17	0.03	–
CCc1ccc(Oc2nccc(-c3c(-c4ccc(F)cc4)ncn3C3CCNCC3)n2)cc1	8.24	3.09	–	–	–	–	–	–	–	–	-2.85	-3.81	3.74	3.81	1.87	6.26	3.17	2.82	1.33	0.07
O=C1NC(=O)C(c2cccc(Cl)c2)=C1Nc1ccc(Cl)c(C(=O)O)c1	3.9	-2.79	1.44	4.72	3.66	4.6	1.21	0.67	5.9	1.67	-2.19	-1.47	3.63	1.55	1.72	-0.43	0.69	-0.07	0.25	0.44
N#Cc1ccc(Oc2nccc(-c3c(-c4ccc(F)cc4)ncn3C3CCNCC3)n2)cc1	6.42	-1.55	–	–	–	–	–	–	–	–	-3.52	-3.38	5.16	19.6	2.8	17.6	1.26	1.85	0.59	-0.03
c1ccc(Oc2ccc(Nc3ncc(-c4ccccc4)o3)cc2)cc1	1.29	0.57	5.45	8.09	-0.05	4.25	1.2	0.96	-0.32	1.07	-0.83	0.96	4.13	5.69	6.64	7.88	2.11	4.73	0.41	0.33
Fc1ccc(-c2ncn(C3CCNCC3)c2-c2ccnc(Oc3ccc4c(c3)OCO4)n2)cc1	10.1	1.72	–	–	–	–	–	–	–	–	-1.04	0.51	4.23	4.92	0.82	3.24	2.26	4.42	1.03	6.43
Fc1ccc(-c2c(-c3ccncc3)nc3n2CCS3)cc1	2.25	-1.16	1.13	10.9	1.9	0.65	3.54	2.65	3.9	2.27	-0.47	-2.14	2.88	4.64	2.37	3.22	-2.06	1.12	3.13	1.49

Reference: ChEMBL document CHEMBL1961873, “Compounds: GSK PKIS; Assays: Nanosyn kinase panel” (2012)
